# Compounds with a hit are over-represented: about 1.9% of the library has one in this group of screens.
# Rev-erbA mod: modulators of Rev-erb alpha DNA binding, primary screen, biochemical, FITC-DNA, fluorescence polarization, uHTS. Nuclear receptor subfamily 1 group D member 1 (Homo sapiens), P20393. AID 1259318, 2017. hit rate 0.79% among 370,000. Rev-erbα–FITC-DNA binding, 90 min. activity, % at 10 µM;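 active means activity above about 14%, limit read from the data; passing the limit was not always enough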;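 further: 0% = DMSO wells with 35 nM protein and 100% = DMSO wells with 750 nM protein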
# ZTA counter: ZTA (EBV) inhibition in EBNA-1 counter-screen. inhibition, % at 11 µM. ZTA-DNA binding, fluorescence polarization. P03206. AID 2234. hit rate 0.15% among 320,000; in the data active means inhibition above about 33%
# Target sequence (P03206 whole entry, looked up): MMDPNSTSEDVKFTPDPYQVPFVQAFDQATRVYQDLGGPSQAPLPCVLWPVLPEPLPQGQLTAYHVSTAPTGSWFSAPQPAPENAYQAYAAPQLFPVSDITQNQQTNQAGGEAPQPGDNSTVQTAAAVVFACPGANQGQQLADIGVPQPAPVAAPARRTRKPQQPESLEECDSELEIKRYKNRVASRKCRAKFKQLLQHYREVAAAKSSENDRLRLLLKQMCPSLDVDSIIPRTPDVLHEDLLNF
# p47phox inh: p47phox/p22phox peptide binding inhibitors, primary screen, biochemical, uHTS, NADPH oxidase regulatory subunit; Neutrophil cytosol factor 1 (Homo sapiens), P14598; fluorescence polarization, 2 h; inhibition, % at 24.7 µM; hit rate 0.53% among 220,000;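 active means inhibition above about 30%, limit read from the data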;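 further: 0% = p47phox with labelled peptide and 100% = labelled peptide alone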
# Target sequence (P14598 whole entry, looked up): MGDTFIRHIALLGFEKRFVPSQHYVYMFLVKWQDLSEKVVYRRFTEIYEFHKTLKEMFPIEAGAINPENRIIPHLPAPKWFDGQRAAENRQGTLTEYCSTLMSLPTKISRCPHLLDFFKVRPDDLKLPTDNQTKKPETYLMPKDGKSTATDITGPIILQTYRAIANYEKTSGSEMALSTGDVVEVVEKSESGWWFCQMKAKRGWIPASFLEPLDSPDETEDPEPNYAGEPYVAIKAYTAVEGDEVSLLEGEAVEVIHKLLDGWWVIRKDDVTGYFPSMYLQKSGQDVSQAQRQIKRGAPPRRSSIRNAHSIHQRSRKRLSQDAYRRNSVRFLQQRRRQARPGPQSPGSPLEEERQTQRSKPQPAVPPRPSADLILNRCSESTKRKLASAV
# EBNA-1 inhibitor: EBNA-1 DNA-binding inhibitors, primary screen, biochemical, fluorescence polarization | inhibition, % at 14.8 µM | hit rate 0.34% among 300,000 | AID 1950, 2009; in the data active means inhibition above about 28%
# PG9 Ab binder: binders of HIV-1 gp120 antibody PG9, primary screen, biochemical, TR-FRET. HIV-1 gp120 / PG9 antibody interaction. TR-FRET gp120-PG9 antibody binding. inhibition, % at 6.7 µM. hit rate 0.43% among 360,000; in the data active means inhibition above about 8.5%
# aDG glyco up: activators of alpha-DG glycosylation, primary screen, uHTS, Pro5-aDG cells, AlphaScreen; alpha-DG glycosylation AlphaScreen (IIH6); 0% Pro5, 100% B10-LARGE cell signal; activation, % at 10 µM; hit rate 0.22% among 360,000; AID 624168, 2012;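 active means activation of at least 8% versus controls, or a plate z-score of at least 8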;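 further: Pro5 are CHO cells carrying HIG-tagged alpha-DG that lacks glycosylation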
# EBNA-1 confirm: EBNA-1 DNA-binding inhibitors, retest, confirmation, biochemical, fluorescence polarization, triplicate; shares compounds with EBNA-1 inhibitor; Recombinant EBNA-1 DBD, Cy5-DNA fluorescence polarization; inhibition, % at 14.8 µM; hit rate 35% among 830; AID 2292, 2010;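 active means mean inhibition across replicates above a set limit taken from the earlier primary screen, cut at about 28% in these data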;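 further: plate controls were EBNA-1 protein with DMSO for no effect and wells lacking EBNA-1 for full effect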
# ZTA counter trip: EBV Zta DNA binding inhibitors, counter-screen for EBNA-1 inhibitor project, biochemical, fluorescence polarization, triplicate | shares compounds with EBNA-1 inhibitor | Zta-ZRE DNA binding, Cy5 fluorescence polarization | inhibition, % at 11.1 µM | 830 tested, under 10 active | AID 2328, 2010;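 active means mean inhibition over triplicates above a set limit taken from the primary EBNA-1 screen, cut at about 37% in these data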;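 further: purified full length Zta protein with Cy5 labeled ZRE DNA probe; 0% = Zta with DMSO and 100% = wells lacking Zta protein; inhibitors lower polarization by freeing the labeled DNA probe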
# Zta DNA confirm: EBV Zta binding to ZRE DNA, inhibitors, confirmation, biochemical, fluorescence polarization, triplicate. inhibition, % at 11.1 µM. shares compounds with ZTA counter. hit rate 30% among 320. AID 2361, 2010;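 active means mean inhibition across triplicate runs above the hit threshold derived for the original primary screen, cut at about 33% in these data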;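 further: 0% = Zta with DMSO and 100% = wells lacking Zta protein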
# EBNA-1 counter: EBNA-1 DNA-binding inhibition, counter-screen for ZTA inhibitor project, biochemical, fluorescence polarization; shares compounds with ZTA counter; inhibition, % at 14.8 µM; 320 tested, under 10 active; AID 2362, 2010; call rule not given here
# PG9 bind confirm: binders of anti-gp120 antibody PG9, confirmation, biochemical, TR-FRET. TR-FRET PG9 antibody binding. hit rate 90% among 1,500. inhibition, % at 6.7 µM. shares compounds with PG9 Ab binder. AID 651571, 2012; in the data active means inhibition above about 9%
# PGV04 counter: binders of control antibody PGV04, counter-screen for PG9 antibody binder project, biochemical, TR-FRET, distinct HIV envelope site; shares compounds with PG9 Ab binder; TR-FRET PGV04 antibody-gp120 binding; inhibition, % at 6.7 µM; hit rate 95% among 1,500; AID 651604, 2012; in the data active means inhibition above about 9.5%
# Rev-erbA confirm: modulators of Rev-erb alpha DNA binding, confirmation, biochemical, FITC-DNA, fluorescence polarization, single point | shares compounds with Rev-erbA mod | 90 min | activation, % at 25 µM | hit rate 61% among 3,000 | AID 1259319, 2017;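 active means activation at or above a set limit, or at least 3 SD above the negative control mean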;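 further: 0% = 35 nM protein with DMSO and 100% = 750 nM protein high control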
# RORg DNA counter: modulation of RORgamma DNA binding, dose response, counter-screen for Rev-erb alpha modulator project, biochemical, fluorescence polarization, FITC-DNA | hit rate 8% among 910 | shares compounds with Rev-erbA mod | IC50, µM | purified RORgamma protein-FITC-DNA binding;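 active means Compounds whose fitted half-maximal concentration for disrupting protein-DNA binding is below 10 micromolar; the record names Rev-erb in its text, so the target is in doubt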
# An asterisk follows results filed as active; . = no result shown.
SMILES,Rev-erbA mod,ZTA counter,p47phox inh,EBNA-1 inhibitor,PG9 Ab binder,aDG glyco up,EBNA-1 confirm,ZTA counter trip,Rev-erbA confirm,others
CC[C@H](CCCCCCCn1ccc2ccccc21)CCC(=O)N(c1ccccc1)c1ccccc1,-5,.,.,.,.,.,.,.,.,
CC(C)C(=O)Nc1cccc(C(=O)OCC(=O)c2ccc(Cl)cc2Cl)c1,19*,4,-3,41*,53*,0,79*,8,9,PG9 bind confirm=40*;PGV04 counter=58*
CC(=O)c1cc(-c2ccc3c(c2)OCO3)c(=O)n2c1CCC2,6,.,.,.,.,.,.,.,.,
CC(=O)NC(c1ccc(F)c(F)c1)c1nc(-c2ccc(C)c(C)c2)cs1 (stereo not given),1,.,.,.,-2,0,.,.,.,
CCOc1ccc(-n2nc3c(SCCN4CCCC4)nnc(C)c3c2C)cc1,-7,13,-9,-5,3,0,.,.,.,
Cc1ccc2nc(NC(=O)c3cccc(-c4cc5ccccc5oc4=O)c3)sc2c1,13,-4,23,-5,0,.,.,.,.,
O=C(COc1ccc2ccccc2c1)NNC(=O)Cc1ccccc1,35*,6,-14,28*,-28,0,35*,11,29*,
C=CCN1C(C(=O)OC)CN(Cc2cn(Cc3ccc(Cl)cc3)nn2)CCS1(=O)=O (stereo not given),4,.,.,.,.,.,.,.,.,
CC(=O)c1sc(NC(=O)c2oc3ccc(F)cc3c2C)nc1C,54*,67*,.,.,0,0,.,.,46*,Zta DNA confirm=47*;EBNA-1 counter=8;RORg DNA counter=>40
Cn1nc(-c2ccccn2)nc2c(=O)n(C)c(=O)nc1-2,-28,73*,-6,7,-4,0,.,.,.,Zta DNA confirm=69*;EBNA-1 counter=-4
CC(=O)Nc1ccc(S(=O)(=O)N2CCN(Cc3nc4sc(C)c(C)c4c(=O)[nH]3)CC2)cc1,31*,0,-23,27*,3,0,55*,0,16,
CCN(CC)C(=O)Cn1nc(Cc2ccncc2)c2ccccc2c1=O,-2,.,.,.,.,.,.,.,.,
COc1ccc(N2CCN(C(=O)CSc3ncn[nH]3)CC2)cc1,-6,-15,.,-5,2,0,.,.,.,
O=C1/C(=C\c2c(NCCOCCO)nc3ccccn3c2=O)SC(=S)N1Cc1ccco1,33*,42*,.,2,-2,0,.,.,11,Zta DNA confirm=24;EBNA-1 counter=7
Cc1ccc2nc(SCC(=O)NCc3cccs3)c(C#N)cc2c1,47*,5,-26,33*,15*,0,-1,7,22*,PG9 bind confirm=37*;PGV04 counter=49*
COc1cc(NC(=O)C2=C(N3CCOCC3)/C(=C\c3ccc(N(C)C)cc3)CCC2)cc(OC)c1OC,-8,100*,-23,5,-2,0,.,.,.,Zta DNA confirm=-5;EBNA-1 counter=-3
CCOc1ccc(-n2c(SCC(=O)Nc3ccc(S(=O)(=O)Nc4cc(C)nc(C)n4)cc3)nnc2-c2cccc(C)c2)cc1,0,.,.,.,.,.,.,.,.,
COc1ccc(-n2c(SCC(=O)N(CC(C)C)CC(C)C)nnc2-c2ccncc2)cc1,-5,.,.,.,.,.,.,.,.,
NC(=O)c1nn(-c2ccccc2)nc1NC(=O)Cn1nnc(-c2ccccc2)n1,-3,1,-2,46*,8.6*,0,24,2,.,PG9 bind confirm=18*;PGV04 counter=19*
Cc1nnc(NC(=O)c2ccc3c(c2)OCO3)s1,-2,-8,-6,2,-4,0,.,.,.,
Cc1ccc(NC(=O)Cn2cc(S(=O)(=O)c3ccc(F)cc3)c(=O)c3cc(F)ccc32)cc1,10,-1,-14,29*,24*,0,47*,0,.,PG9 bind confirm=38*;PGV04 counter=44*
Cc1cc(C)nc(OC(C(=O)O)C(OCCc2ccccc2)(c2ccccc2)c2ccccc2)n1 (stereo not given),0,2,.,28*,-2,0,2,6,.,
N#Cc1cnn(-c2cccc(Cl)c2)c1N,0,4,-3,8,-2,0,.,.,.,
Cn1c(=O)c2cc(NCc3ccccc3)nnc2n(C)c1=O,0,52*,-8,26,1,5,.,.,.,Zta DNA confirm=-12;EBNA-1 counter=-7
COc1ccc(C(=O)Nc2cc(C(C)=O)c(C)oc2=O)cc1,0,0,-20,-7,-2,0,.,.,.,
Cc1ccc2nc(-c3ccc(NC(=O)CN4C(=O)NC(C)(c5ccc(OC(F)F)cc5)C4=O)cc3)sc2c1 (stereo not given),24*,8,-13,40*,4,0,18,9,8,
O=C(O)CCn1cc(/C=C/C(=O)c2ccc(Cl)cc2)c(-c2ccc(Br)cc2)n1,0,45*,-23,11,-1,0,.,.,.,Zta DNA confirm=31;EBNA-1 counter=-4
CCOC(=O)c1sc(Nc2nc(C)cc(C)n2)nc1C,1,-4,-3,-1,0,0,.,.,.,

# Screens from PubChem BioAssay.
